High-throughput results deposited in PubChem BioAssay by National Center for Advancing Translational Sciences (NCATS).
PLK1 PBD block = inhibitors of human PLK1 polo-box domain binding | Plk1 PBD binding of FITC phosphopeptide, fluorescence polarization | P53350 | Potency, µM, usual class: inhibitors | actives 2.8% (n = 360,000) | AID 720504; also: series mostly up to about 57 µM; nearly all actives have a fitted effect of over 65% in size
VDR inh = inhibitors of human vitamin D receptor | VDR-SRC2-3 peptide fluorescence polarization, 2 h | Potency, µM, usual class: inhibitors | actives 0.93% (n = 400,000) | AID 504847
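Measured by FP: displacement of SRC2-3 coactivator peptide from VDR by library compounds, following a two-hour ambient incubation.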
G9a inh = blocks human histone lysine methyltransferase G9a | G9a H3K9 monomethylation, AlphaScreen, 2 h | AID 504332 | actives 8.8% (n = 350,000) | Potency, µM (titrated, usually from 102 µM), most hits filed as inhibitors; also: nearly all actives have a fitted effect of over 75% in size
Target sequence (Q96KQ7 913-1193 limits assumed): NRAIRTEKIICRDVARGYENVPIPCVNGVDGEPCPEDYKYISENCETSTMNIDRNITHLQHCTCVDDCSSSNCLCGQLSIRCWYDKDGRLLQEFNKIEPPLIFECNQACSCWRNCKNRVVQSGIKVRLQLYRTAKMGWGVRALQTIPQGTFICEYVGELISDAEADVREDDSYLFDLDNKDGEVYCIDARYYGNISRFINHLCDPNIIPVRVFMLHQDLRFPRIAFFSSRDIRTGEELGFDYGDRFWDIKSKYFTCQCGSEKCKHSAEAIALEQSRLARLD
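Signal arises when biotinylated H3K9 peptide, once monomethylated, bridges streptavidin donor and antibody-captured acceptor beads. Enzyme at 20 nM was preincubated 15 min with test compounds; peptide 500 nM and SAM 20 uM then reacted for 2 h.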
HP1b binding inh = inhibitors of HP1-beta chromodomain binding to methylated histone tails; AlphaScreen HP1-beta / biotin-H3K9me3 peptide binding; Potency, µM (highest dose often 114 µM), usual class: inhibitors; actives 0.56% (n = 390,000); AID 540317; also: nearly all actives have a fitted effect of over 70% in size
Target sequence (P83916 whole entry, looked up): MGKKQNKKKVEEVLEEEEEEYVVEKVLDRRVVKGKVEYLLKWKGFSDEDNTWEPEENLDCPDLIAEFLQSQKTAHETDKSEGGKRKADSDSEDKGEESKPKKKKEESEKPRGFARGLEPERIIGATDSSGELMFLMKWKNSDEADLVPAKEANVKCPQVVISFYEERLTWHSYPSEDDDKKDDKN
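HP1-beta protein (50 nM final) preincubated 30 min at room temperature with biotinylated H3(1-18)K9me3 peptide (50 nM) in PBS pH 7.4, 0.01% Tween-20, then compound added for 30 min. AlphaScreen streptavidin donor/nickel chelate acceptor beads (10 ug/mL final), 30 min dark, luminescence read.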
BAZ2B block = BAZ2B (human) inhibition; Q9UIF8; Potency, µM (titrated, usually from 114 µM), actives largely listed as inhibitors; actives 4.4% (n = 360,000); AlphaScreen BAZ2B-H3K14Ac peptide displacement; AID 504333; also: nearly all actives have a fitted effect of over 60% in size
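Protein-peptide AlphaScreen: BAZ2B 50 nM, b-H3K14Ac 50 nM, 1x PBS pH 7.4 + 0.01% Tween-20. Preincubation 30 min RT; cpd 30 min RT (top 110 uM); beads 20 min RT, light-protected.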
JMJD2A Tudor = inhibitors of human JMJD2A Tudor domain; AlphaScreen JMJD2A-Tudor / H3K4me3 peptide binding; actives 4.4% (n = 390,000); Potency, µM (doses to about 114 µM), hits mostly inhibitors; AID 504339; also: nearly all actives have a fitted effect of over 50% in size
Of the large screens only hits and unclear results are named; the others gave an inactive call. Compounds with a hit are over-represented: about 11% of the library has one in this group of screens. Calls follow the shape of the dose curve; as a rule, active = well fitted curve in the direction sought with a large enough effect; inconclusive = small, poorly fitted or top-dose-only effect, or another doubt; inactive = no such curve, though single readings can be large; an effect the other way counts as inactive or inconclusive.

CC(C)Oc1ccc(CN2CCc3nc(Nc4ccc5c(c4)OCCO5)ncc3C2)cc1	BAZ2B block 32µM, JMJD2A Tudor 32µM (no result: PLK1 PBD block)
COc1ccc(S(=O)(=O)N2CCC(C(=O)N3CCc4ccccc4C3)CC2)cc1	none
O=C(NP(=O)(N1CCCC1)N1CCCC1)C1=C(N2CCOCC2)/C(=C/c2cccc([N+](=O)[O-])c2)CC1	G9a inh 45µM, BAZ2B block 45µM
Nc1ccc2c(c1)OC1(CCCCC1)O2	HP1b binding inh inconclusive, BAZ2B block inconclusive, JMJD2A Tudor 56.2µM
CCCCN(C)CCn1c(=S)[nH]c2ccc(N3CCOCC3)cc2c1=O	G9a inh inconclusive, JMJD2A Tudor 28µM
CCOC(=O)N1CCC(NC(=O)CSCc2nc(-c3ccc(OC)c(OC)c3)oc2C)CC1	none
COCC1CCN(C(=O)c2ccc(OC3CCN(Cc4ccccn4)CC3)cc2)C1 (stereo unspecified)	none
CN1CCN(CC(=O)c2cc(C(C)(C)C)c(O)c(C(C)(C)C)c2)CC1	VDR inh 71µM, G9a inh 32µM, JMJD2A Tudor inconclusive
Cc1c(N=C2NN=C(c3c[nH]c4ccccc34)CS2)c(=O)n(-c2ccccc2)n1C	PLK1 PBD block inconclusive, G9a inh 45µM, JMJD2A Tudor inconclusive
CC(C)(C)Nc1nc2cc([N+](=O)[O-])ccc2o1	none
FC(F)(F)c1ccc(Cl)c(NC(=S)NC2CC2)c1	none
Cc1cccc2sc(NC(=O)Cn3cccc3)nc12	G9a inh 45µM, BAZ2B block inconclusive, JMJD2A Tudor inconclusive
N#Cc1c(NC(=O)CSc2ncnc3sccc23)oc(-c2ccco2)c1-c1ccco1	PLK1 PBD block inconclusive, G9a inh inconclusive, HP1b binding inh inconclusive, BAZ2B block 45µM, JMJD2A Tudor 79µM
Cc1cc2cc(C(c3nnnn3Cc3ccco3)N3CCCCC3)c(=O)[nH]c2cc1C (stereo unspecified)	G9a inh 50.1µM
Cc1ccc(CNC(=O)CCSCCC(=O)NCc2ccc(C)cc2)cc1	none
COc1ccc(/C=C(\NC(=O)c2ccc(C)cc2)C(=O)N2CCCCC2)cc1	none
CCn1c(SCC(=O)Nc2cc(NC(C)=O)ccc2OC)nnc1-c1ccccn1	BAZ2B block inconclusive, JMJD2A Tudor 50µM
COc1ccc(C2C(=O)N(C3CCC(C)CC3)CC(=O)N2Cc2ccccc2Cl)cc1OC (stereo unspecified)	none (no result: PLK1 PBD block)
CCOCCCn1c(SCC(=O)Nc2ccc(OC)cc2)nc2ccccc2c1=O	PLK1 PBD block inconclusive, VDR inh inconclusive, G9a inh 32µM
O=[N+]([O-])C(=C1SCCS1)C(=C(Cl)Cl)N1CCCCC1	G9a inh 6.3µM, HP1b binding inh 25µM, BAZ2B block 7.9µM, JMJD2A Tudor 35µM
COc1cc(F)c(S(=O)(=O)N2CCCN(S(=O)(=O)c3ccc4c(c3)OCCO4)CC2)c(F)c1	none (no result: PLK1 PBD block, VDR inh, G9a inh, HP1b binding inh, BAZ2B block)
CCc1cccc(OCCN2CCCC2)c1	G9a inh inconclusive, HP1b binding inh inconclusive, BAZ2B block 56.2µM, JMJD2A Tudor 31.6µM
CCN(CC)c1nc2ccccc2nc1C(C#N)C(=O)NCCc1ccccc1 (stereo unspecified)	PLK1 PBD block 13µM, G9a inh inconclusive
CCN(CC)CCOC(=O)c1ccc(NC(=O)CCCN2C(=O)/C(=C\c3cccs3)SC2=S)cc1	HP1b binding inh inconclusive, BAZ2B block 20µM, JMJD2A Tudor 25.1µM (no result: G9a inh)
CC(=O)Nc1ccc(SC(Sc2ccc(NC(C)=O)cc2)c2ccccc2)cc1	PLK1 PBD block 17µM (no result: G9a inh, BAZ2B block)
O=C(NCCc1ccccc1)C(=O)NCC(c1ccc2c(c1)OCO2)N1CCOCC1 (stereo unspecified)	none (no result: PLK1 PBD block)
COCCNC(=O)CN(C(=O)CCC(=O)Nc1cc(C)on1)c1cccc(C)c1C	PLK1 PBD block inconclusive, G9a inh inconclusive, JMJD2A Tudor 79µM
CCOc1cccc(-c2nnc3sc(C4CCCCC4)nn23)c1	PLK1 PBD block inconclusive, VDR inh inconclusive, G9a inh 35µM, HP1b binding inh inconclusive
COc1cccc(OC)c1C(=O)NC(=S)Nc1ccc2c(c1)OCCO2	G9a inh 56µM, JMJD2A Tudor inconclusive
COc1ccc(NC(=S)NNC(=S)Nc2cccc(C(F)(F)F)c2)cc1	PLK1 PBD block inconclusive, VDR inh inconclusive, G9a inh 22.4µM, HP1b binding inh inconclusive, BAZ2B block inconclusive, JMJD2A Tudor inconclusive
